Records with an inconclusive call do not appear. Active and inactive are the calls of the source. Calls follow the shape of the dose curve; as a rule, active = well fitted curve in the direction sought with a large enough effect; inconclusive = small, poorly fitted or top-dose-only effect, or another doubt; inactive = no such curve, though single readings can be large; an effect the other way counts as inactive or inconclusive.
Columns and labels:
CRL-7250 = normal cell line; experiment: Cytotoxic Profiling of Annotated Libraries Using Quantitative High-Throughput Screening (AID 1296008); settings: Five cell lines viability, CellTiter-Glo ATP luminescence, 48-72 h; max response: stronger effect = lower value; also: nearly all actives have a fitted effect of over 60% in size; as to max response: % is scaled to controls: 0 for no effect and ±100 for the full control effect
Summary of the method: (§1)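 Cells exposed to compounds for 48 or 72 hr at 37 degrees Celsius. Viability read as ATP-coupled luminescence with CellTiter-Glo after 10 min at room temperature.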

HaCat = experiment: as above; settings: Five cell lines viability, CellTiter-Glo ATP luminescence, 48-72 h; max response: stronger effect = lower value
Summary of the method: as §1

KB-3-1 = experiment: as above; settings: Five cell lines viability, CellTiter-Glo ATP luminescence, 48-72 h; max response: stronger effect = lower value
Summary of the method: as §1

NIH3T3 [1] = experiment: as above; settings: Five cell lines viability, CellTiter-Glo ATP luminescence, 48-72 h; max response: stronger effect = lower value
Summary of the method: as §1

C33A = experiment: Primary qHTS to identify gynecologic anti-cancer compounds using libraries of approved drugs and bioactive compounds (AID 1345084); settings: Gynecologic cancer cell panel viability, ATPlite luminescence, 48 h; series mostly up to 57.5 µM; also: % is scaled to controls: 0 for no effect and ±100 for the full control effect; nearly all actives have a fitted effect of over 55% in size
Summary of the method: (§2)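 Luminescence from the ATPlite ATP-monitoring reagent indicates viable cell number; lower signal means cytotoxicity. Cells received compound 16 h after seeding and were exposed for 48 h across five concentrations.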

CAOV3 = experiment: as above; settings: Gynecologic cancer cell panel viability, ATPlite luminescence, 48 h; series mostly up to 57.5 µM
Summary of the method: as §2

CASKI = experiment: as above; settings: Gynecologic cancer cell panel viability, ATPlite luminescence, 48 h; series mostly up to 57.5 µM
Summary of the method: as §2

Es-2 = experiment: as above; settings: Gynecologic cancer cell panel viability, ATPlite luminescence, 48 h; series mostly up to 57.5 µM
Summary of the method: as §2

HeLa = experiment: as above; settings: Gynecologic cancer cell panel viability, ATPlite luminescence, 48 h; series mostly up to 57.5 µM
Summary of the method: as §2

Hek293T = experiment: as above; settings: Gynecologic cancer cell panel viability, ATPlite luminescence, 48 h, control line for the selectivity index; series mostly up to 57.5 µM
Summary of the method: as §2

JEG-3 = experiment: as above; settings: Gynecologic cancer cell panel viability, ATPlite luminescence, 48 h; series mostly up to 57.5 µM
Summary of the method: as §2

OV90 = experiment: as above; settings: Gynecologic cancer cell panel viability, ATPlite luminescence, 48 h; series mostly up to 57.5 µM
Summary of the method: as §2

NIH3T3 [2] = experiment: qHTS assay to identify novel small-molecules to repurpose for Merkel cell carcinoma treatment (AID 1296009); settings: MCC and control cell lines, CellTiter-Glo viability, 72 h; series mostly up to 44.8 µM; also: nearly all actives have a fitted effect of over 60% in size
Summary of the method: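 CellTiter-Glo luminescence after 72 hr compound exposure at 37 degree celsius gave cell viability. Libraries NPC and MIPE were run as 8- and 11-point dose responses; RLUs normalized to DMSO (negative) and no-cell (cytotoxicity) controls.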

COc1ccc(CNCc2cccc3ccccc23)cc1
inactive: outcome (CRL-7250) | max response (HaCat) -12.6% | max response (KB-3-1) 3.07% | max response (NIH3T3 [1]) -4.32% | Potency (C33A) | Potency (CAOV3) | Potency (CASKI) | Potency (Es-2) | Potency (HeLa) | Potency (Hek293T) | Potency (JEG-3)

CC1(C)CC[C@]23CO[C@@]4(CCC5[C@@]6(C)CC[C@H](O[C@@H]7OC[C@H](O[C@@H]8O[C@H](CO)[C@@H](O)[C@H](O)[C@H]8O[C@@H]8OC[C@@H](O)[C@H](O)[C@H]8O)[C@H](O)[C@H]7O)[C@@](C)(CO)C6CC[C@@]5(C)[C@]4(C)CC2=O)[C@@H]3C1 (some centres undefined)
inactive: max response (CRL-7250) -12.4% | max response (HaCat) 2.87% | outcome (KB-3-1) | max response (NIH3T3 [1]) -14.1% | activity change, negative = cytotoxicity (C33A) -27.4% [at 11.6 µM] | activity change, negative = cytotoxicity (CAOV3) 7.02% [at 11.6 µM] | activity change, negative = cytotoxicity (CASKI) -3.31% [at 11.6 µM] | activity change, negative = cytotoxicity (Es-2) 9.11% [at 11.6 µM] | activity change, negative = cytotoxicity (HeLa) 16.9% [at 11.6 µM] | activity change, negative = cytotoxicity (Hek293T) 5.05% [at 11.6 µM] | activity change, negative = cytotoxicity (JEG-3) -8.75% [at 11.6 µM] | activity change, negative = cytotoxicity (OV90) -4.17% [at 11.6 µM]

O=C(NC[C@H](O)CN1CCc2ccccc2C1)c1ccnc(NC2CCC2)c1
inactive: max response (CRL-7250) -5.29% | max response (HaCat) -27.8% | max response (KB-3-1) -4.24% | max response (NIH3T3 [1]) -20.6% | Potency (C33A) | Potency (CAOV3) | Potency (CASKI) | Potency (Es-2) | Potency (HeLa) | Potency (Hek293T) | Potency (JEG-3)

CCC(C)C(=O)O[C@H]1[C@@H](OC(=O)c2ccoc2)C[C@](C)(O)[C@]23OC(C)(C)[C@H](C[C@H](OC(=O)c4ccoc4)[C@]12COC(C)=O)[C@H]3OC(C)=O (some centres undefined)
inactive: max response (CRL-7250) -11% | max response (HaCat) -1.74% | max response (KB-3-1) 3.34% | outcome (NIH3T3 [1]) | Potency (C33A) | Potency (CAOV3) | Potency (CASKI) | Potency (Es-2) | Potency (HeLa) | Potency (Hek293T) | Potency (JEG-3) | Potency (OV90)

Cc1cc(OCCCS(C)(=O)=O)cc(C)c1-c1cccc(COc2ccc3c(c2)OCC3CC(=O)O)c1 (centres undefined)
inactive: max response (CRL-7250) -4.99% | max response (HaCat) 0.974% | max response (KB-3-1) -3.22% | outcome (NIH3T3 [1]) | Potency (C33A) | Potency (CAOV3) | Potency (CASKI) | Potency (Es-2) | Potency (HeLa) | Potency (Hek293T) | Potency (JEG-3) | Potency (OV90)

Cc1c(C(=O)NCc2cccnc2)nn(-c2ccc(Cl)cc2Cl)c1-c1ccc(Cl)cc1
inactive: outcome (CRL-7250) | max response (HaCat) -13.1% | max response (KB-3-1) -24% | max response (NIH3T3 [1]) -4.76% | Potency (C33A) | Potency (CAOV3) | Potency (CASKI) | Potency (Es-2) | Potency (HeLa) | Potency (Hek293T) | Potency (JEG-3) | Potency (OV90)

NS(=O)(=O)c1ccc(N2N=C(c3ccccc3)CC2c2ccccc2)cc1 (centres undefined)
inactive: max response (CRL-7250) -0.316% | max response (HaCat) 4.65% | max response (KB-3-1) -12.2% | max response (NIH3T3 [1]) 2.93% | Potency (C33A) | Potency (CAOV3) | Potency (CASKI) | Potency (Es-2) | Potency (HeLa) | Potency (Hek293T) | Potency (JEG-3) | Potency (OV90)

C[C@H]1CC[C@@]2(OC1)O[C@H]1CC3C4CC[C@H]5C[C@@H](O)CC[C@]5(C)C4=CC(=O)[C@]3(C)[C@H]1[C@@H]2C (some centres undefined)
inactive: outcome (CRL-7250) | max response (HaCat) -3.38% | max response (KB-3-1) 0.81% | outcome (NIH3T3 [1]) | Potency (NIH3T3 [2]) | Potency (C33A) | Potency (CASKI) | Potency (Es-2) | Potency (HeLa) | Potency (Hek293T) | Potency (JEG-3) | Potency (OV90)

Reference: PubChem BioAssay (NCATS)
